From PubChem BioAssay
HT1080NT lethal: qHTS for induction of synthetic lethality in tumor cells producing 2HG: qHTS for the HT-1080-NT fibrosarcoma cell line; HT-1080-NT fibrosarcoma viability, CellTiter-Glo ATP luminescence, 48 h; Potency, µM (top dose mostly 46.1 µM), for the others: at the highest dose activity, negative = less viability, actives largely listed as cytotoxic; 360,000 tested, 1.6% active;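 note: NT is the 2HG producing partner of a matched IDH1 knockdown line; 0% = DMSO-treated cells and -100% = media-only wells without cells; nearly all actives have a fitted effect of over 55% in size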
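Viability of the 2HG-overproducing fibrosarcoma line after 48 hours of compound exposure at 37 degrees C was determined by luminescence with CellTiter-Glo, and concentration-effect curves were then fitted and categorized.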
TGFb inhibitor: qHTS for Inhibitors of TGF-b; HepG2 CAGA-GFP TGF-b/SMAD3 reporter, GFP fluorescence, 18 h; TGF-beta stimulated, 500 pg/mL final; Potency, µM (top dose mostly 46.1 µM), without a hit: top-dose activity, negative = inhibition, actives largely listed as inhibitors; 410,000 tested, 1.2% active; AID 588855, 2011; note: % is set by controls: 0 for no effect and ±100 for the full control effect; nearly all actives have a fitted effect of over 65% in size
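Using HEPG2 CAGA-GFP reporter cells at 1000 cells/well, we pinned test compounds, stimulated with recombinant TGF-beta (500 pg/mL final) and measured total well GFP after 18 h.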
TDP1 cell noCPT: qHTS for Inhibitors of human tyrosyl-DNA phosphodiesterase 1 (TDP1): qHTS in cells in absence of CPT; AID 686978, 2013; DT40 Tdp1-/- hTDP1 cells, no CPT, ATP luminescence, 48 h; 420,000 tested, 15% active; Potency, µM (doses to about 46.2 µM), inactives show top-dose activity change, negative = growth inhibition, actives largely listed as inhibitors; note: % is set by controls: 0 for no effect and ±100 for the full control effect; nearly all actives have a fitted effect of over 55% in size
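Luminescent ATP content (CellTiter-Glo) served as the growth readout. Knockout chicken DT40 cells expressing human TDP1 were exposed to compounds without camptothecin for a minimum 48 hr at 37 °C.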
DT40 TDP1 CPT: qHTS for Inhibitors of human tyrosyl-DNA phosphodiesterase 1 (TDP1): qHTS in cells in presence of CPT; chicken DT40 Tdp1-/-;hTDP1 cells + 20 nM CPT, ATP luminescence, 48 h; Potency, µM (highest dose often 46.2 µM), for the others: at the top dose activity change, negative = growth inhibition, actives largely listed as inhibitors; 420,000 tested, 12% active; note: % is set by controls: 0 for no effect and ±100 for the full control effect; nearly all actives have a fitted effect of over 55% in size
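Cell growth measured by CellTiter-Glo luminescence after a minimum 48 h, 37 C compound exposure with 20 nM CPT in Tdp1-knockout DT40 cells stably expressing hTDP1, seeded 400/well; qHTS titration format.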
HT1080 IDH1KD tx: qHTS for induction of synthetic lethality in tumor cells producing 2HG: qHTS for the HT-1080-IDH1KD cell line; Potency, µM (doses to about 46.1 µM), without a hit: at the top dose activity, negative = toxicity, actives largely listed as cytotoxic; 360,000 tested, 2% active; HT-1080 IDH1 knockdown viability, ATP luminescence, 48 h;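 note: 0% = DMSO wells and -100% = cell-free medium wells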
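Assay cells: HT-1080 with IDH1 knockdown, 750 per well, RPMI/5% FBS. Exposure: 48 h at 37 °C following 2 h pre-incubation. Read: CellTiter-Glo luminescence; fitted concentration-response, curve class assigned.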
HepG2 tox: qHTS for Inhibitors of TGF-b: Cytotox Counterscreen; HepG2 CAGA-GFP viability, ATP luminescence, 18 h; Potency, µM (titrated, usually from 46.1 µM), inactives show at the top dose activity change, negative = cytotoxicity, actives largely listed as cytotoxic; 410,000 tested, 0.76% active; AID 588856, 2011
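CellTiter-Glo luminescence gave cytotoxicity after 18 hours at 37 degrees C. The cells were HepG2 CAGA-GFP in 1% FBS DMEM, stimulated with 500 pg/mL TGF-beta after compound addition. %Activity was normalised to no-cell wells (complete cell-killing) and DMSO (no toxicity), and curves were fitted and classified.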
The depositor's hits bear a star; ? = inconclusive; . = no result shown. The list is not random: actives were taken first. Their share in the collection is about 17%. Calls come from the whole dose curve; as a rule, active = well fitted curve in the direction sought with a large enough effect; inconclusive = small, poorly fitted or top-dose-only effect, or another doubt; inactive = no such curve, though single readings can be large; an effect the other way counts as inactive or inconclusive. Potency is the fitted concentration of half-maximal effect.

SMILES	HT1080NT lethal	TGFb inhibitor	TDP1 cell noCPT	DT40 TDP1 CPT	HT1080 IDH1KD tx	HepG2 tox
Cc1ccc(Cn2c(=O)c3ccccc3n3c(-c4ccccc4)nnc23)cc1	.	1%	?	?	.	-5%
C=CCOc1ccc(C=CC(=O)c2c(O)c(OC)c(OC)c(OC)c2OC)cc1	-17%	-12%	16µM*	16µM*	-19%	-28%
Cc1ccc(-c2nnc(N3CCN(S(C)(=O)=O)CC3)c3ccccc23)cc1	-2%	-17%	-30%	-16%	3%	-5%
COc1ccc(NC(=O)c2ccc(C)cc2)c[n+]1[O-]	-6%	17%	-1%	?	-10%	7%
COc1cccc(/C=C/c2ccncc2)c1OC	8%	-4%	23µM*	?	10%	-1%
COc1ccc(-c2cc(NC=O)c3ncc(-c4ccc(OC)c(OC)c4)n3c2)c(OC)c1	0.0073µM*	?	0.033µM*	0.041µM*	0.082µM*	-19%
COc1ccc(CN(C)CCCn2cnc3c(OCc4ccccc4)ncnc32)cc1	-2%	-24%	?	?	2%	-16%
COC(=O)C(NC(=O)CC(C)C)(Nc1nc2c(s1)CCCC2)C(F)(F)F (configuration not stated)	.	-7%	12µM*	16µM*	.	-22%
CCCS(=O)(=O)NC(=O)C1(C)CCCN(C(=O)c2ccc3ccccc3n2)C1 (configuration not stated)	12%	5%	-25%	-24%	17%	4%
O=C(NCCN1CCOCC1)c1cnn2c(-c3ccccc3)cc(-c3ccccc3)nc12	?	-1%	23µM*	?	?	-19%
O=C(Nc1ccc(S(=O)(=O)N2CCCC2)cc1)C1CCN(S(=O)(=O)c2ccc(F)cc2)CC1	-16%	-14%	18µM*	?	-59%	-12%
Cc1ccccc1-c1n[nH]nc1C1=CC(=O)C[C@H](c2ccc(F)cc2)C1	-8%	?	?	-22%	-13%	-79%
COc1ccc(-c2onc(C)c2C)cc1S(=O)(=O)N1CCN(c2cc(C)ccc2C)CC1	.	?	21µM*	?	.	8%
Cc1cc(N2CCN(S(=O)(=O)c3ccc(Cl)c(Cl)c3)CC2)c2ccccc2n1	?	?	16µM*	?	?	-43%
N#C/C(=C(/O)c1ccc(Cl)c([N+](=O)[O-])c1)c1nc2ccccc2[nH]1	-13%	-27%	?	15µM*	-14%	-40%
CCCCn1nnnc1C(c1cc2ccccc2o1)N1CCCCC1 (configuration not stated)	3%	.	?	?	-28%	.
CC1(C)COC(Cn2c3ccccc3c3ccccc32)O1 (configuration not stated)	-14%	-13%	?	?	23µM*	18%
O=Cc1cc(OCc2ccccc2)ccc1[B-](F)(F)F	-22%	?	2.1µM*	1.3µM*	-16%	-65%
CCN1CCN(S(=O)(=O)c2ccc(Cl)c(C(=O)N(C)Cc3ccc(Cl)cc3Cl)c2)CC1	-10%	-26%	23µM*	?	4%	0%
Cc1ccc(S(=O)(=O)N(C)C)cc1NC(=O)COC(=O)c1ccc2c(=O)n3c(nc2c1)CCC3	3%	-1%	5%	2%	3%	6%
CN(C)c1ccc(C(O)Cc2nc3ccccc3n2C)cc1 (configuration not stated)	-25%	-24%	3%	-16%	-17%	-15%
CCC(=O)NCCc1nc2ccccc2n1Cc1ccc(C)cc1	0%	0%	?	-25%	8%	-27%
COc1ccc(C2=NN(C(=O)c3cccs3)C(O)(C(F)(F)F)C2)cc1 (configuration not stated)	-18%	?	16µM*	?	-25%	-13%
C=CCOC(=O)C(C#N)c1nc2ccccc2nc1N1CCN(c2ccccc2OC)CC1 (configuration not stated)	-2%	-12%	?	?	10%	6%
Cc1ccc(CNC(=O)c2oc3ccc(S(=O)(=O)N4CCC(C)CC4)cc3c2C)cc1	.	?	16µM*	?	.	-3%
SMILES	HT1080NT lethal	TGFb inhibitor	TDP1 cell noCPT	DT40 TDP1 CPT	HT1080 IDH1KD tx	HepG2 tox
CCCCC(=O)N(C)c1c(C)nc2ccc(C(=O)Nc3cccc(NS(C)(=O)=O)c3)cn12	10%	-5%	-10%	-1%	8%	2%
O=C(O)c1cc(Cl)c(Cl)cc1C(=O)Nc1cccc2cccnc12	-2%	8%	-27%	-13%	-3%	11%
CC1=CC2=NC(=O)CC(C)(C(=O)N(CC(=O)NC3CCCC3)c3cc(C)cc(C)c3)N2C=C1 (configuration not stated)	7%	4%	21µM*	13µM*	13%	-6%
CCN(CC)Cc1c(CC(C)C)oc(C)c1C(=O)O	12%	-16%	-7%	-13%	-3%	4%
COc1ccc(S(=O)(=O)Nc2cc3c(cc2NCc2ccccc2)n(C)c(=O)n3C)cc1	.	45%	?	8.2µM*	.	-13%
CCOc1ccc(CNCc2c(C(=O)O)n(Cc3ccc(C)cc3)c3cc(C)ccc23)cc1	.	?	?	?	.	-110%
Cc1c(C(=O)N(C)C2CC(C)(C)NC(C)(C)C2)oc2c(F)cccc12	2%	?	?	?	0%	-42%
Cc1noc2ncnc(N3CCN(c4cccc(C(F)(F)F)c4)CC3)c12	.	?	8.2µM*	12µM*	.	-25%
CCOc1ccccc1C=NNC(=O)C1CC1	0%	10%	-20%	-10%	7%	4%
Cc1ccc(S(=O)(=O)Nc2cccc(C(=O)NCC(c3ccco3)N3CCCCC3)c2)cc1F (configuration not stated)	-4%	-24%	21µM*	?	-6%	-37%
Cc1cc(NC(=O)c2ccccc2)n(-c2nc3ccccc3[nH]2)n1	11%	8%	-7%	?	8%	-27%
Cc1cc(F)ccc1N1CCC(N2CCN(CCC(C)C)C(CCO)C2)CC1 (configuration not stated)	18µM*	7%	23µM*	?	?	-19%
Cc1ccccc1NC(=O)CSC(N)=O	-3%	-2%	?	-26%	-1%	-5%
CCCCNC(=O)C(NC(=O)c1ccc2c(c1)OCO2)C(=O)c1ccccc1 (configuration not stated)	-3%	.	-9%	-16%	-9%	.
